# Values joined by “and” are separate entries in the source; they are usually repeats but may differ in a detail not shown here. Equal values may be shown once. Inconclusive results are not listed. Entries that show only a call come without a potency. A number with no mark means an inactive call. Active and inactive are the calls of the source. The call rests on the fitted dose curve; in most records, active means well fitted curve in the direction sought with a large enough effect in the repeat runs; inconclusive means weak or mixed curves; inactive means no such curve, though single readings can be large; an effect the other way counts as inactive or inconclusive.
# Experiments:
# [1] = A CellTox Green Cytotoxicity Assay to monitor cytotoxicity in HEK293 cells - 40 hour (AID 1224871); further: nearly all actives have a fitted effect of over 45% in size; further: potency means the concentration at half of the fitted maximal effect
# Method in brief: (§1)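 Cells (HEK293, 600/well) and dye reagent are dispensed together. After 5 h at 37 C, 23 nL compound is pinned in. Plates stay at 37 C for 40 h with fluorescence read at 0h, 8h, 16h, 24h, 32h and 40h.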
# [2] = qHTS RealTime-Glo MT Cell Viability Assay in HEK293 cells - 16 hour (AID 1224872); further: potency means the concentration at half of the fitted maximal effect; nearly all actives have a fitted effect of over 50% in size
# Method in brief: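 Assay medium contained NanoLuc luciferase plus cell-permeant prosubstrate, added with HEK293 cells at 600 cells/well. After 5 h at 37 C/5% CO2 compounds were added; plates stayed at 37 C for 40 h with serial luminescence reads.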
# [3] = A CellTox Green Cytotoxicity Assay to monitor cytotoxicity in HepG2 cells - 24 hour (AID 1224878); further: nearly all actives have a fitted effect of over 45% in size; further: potency means the concentration at half of the fitted maximal effect
# Method in brief: (§2)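 Cells and non-lytic dye reagent are dispensed together (600 HepG2 cells/well) and incubated 5 h before DMSO compound transfer. Kinetic fluorescence is then recorded in the same wells during 40 h at 37 C.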
# [4] = A CellTox Green Cytotoxicity Assay to monitor cytotoxicity in HepG2 cells - 40 hour (AID 1224879); further: nearly all actives have a fitted effect of over 40% in size; further: potency means the concentration at half of the fitted maximal effect
# Method in brief: as §2
# [5] = qHTS RealTime-Glo MT Cell Viability Assay in HEK293 cells - 0 hour (AID 1224880); further: top concentration of the series differs between compounds; nearly all actives have a fitted effect of over 45% in size
# Method in brief: (§3)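 Real-time viability in HEK293: signal arises when living cells convert a prosubstrate for NanoLuc in the medium, so luminescence tracks viable cell number. Compound (23 nL, DMSO) added 5 h post-seeding; kinetic reads at 0–40 h, 37 C.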
# [6] = A CellTox Green Cytotoxicity Assay to monitor cytotoxicity in HEK293 cells - 24 hour (AID 1224875); further: nearly all actives have a fitted effect of over 45% in size; further: potency means the concentration at half of the fitted maximal effect
# Method in brief: as §1
# [7] = A CellTox Green Cytotoxicity Assay to monitor cytotoxicity in HepG2 cells - 16 hour (AID 1224876); further: nearly all actives have a fitted effect of over 45% in size; further: potency means the concentration at half of the fitted maximal effect
# Method in brief: as §2
# [8] = qHTS RealTime-Glo MT Cell Viability Assay in HepG2 cells - 32 hour (AID 1224877); further: nearly all actives have a fitted effect of over 55% in size; further: potency means the concentration at half of the fitted maximal effect
# Method in brief: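 qHTS, HepG2, 600 cells/well, RealTime-Glo (NanoLuc + prosubstrate) added with cells; 5 h preincubation; DMSO compound addition; 37 C; luminescence at 0/8/16/24/32/40 h.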
# [9] = qHTS RealTime-Glo MT Cell Viability Assay in HEK293 cells - 40 hour (AID 1224874); settings: RealTime-Glo luminescence; max response: active compounds read low; further: nearly all actives have a fitted effect of over 50% in size; further: potency means the concentration at half of the fitted maximal effect
# Method in brief: as §3
# [10] = qHTS RealTime-Glo MT Cell Viability Assay in HepG2 cells - 8 hour (AID 1224873); further: nearly all actives have a fitted effect of over 55% in size
# Method in brief: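 Real-time viability: cells seeded at 600 per well together with NanoLuc and cell-permeant prosubstrate, compounds added after 5 h incubation. Luminescence tracked at 0, 8, 16, 24, 32 and 40 h of exposure.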
Structure (SMILES),Potency [1],Potency [2],Potency [3],Potency [4],Potency [5],Potency [6],Potency [7],Potency [8],Potency [9],Potency [10],max response [9] [%]
CC(C)(C)NC(=O)[C@@H]1C[C@@H]2CCCC[C@@H]2CN1C[C@@H](O)[C@H](Cc1ccccc1)NC(=O)[C@H](CC(N)=O)NC(=O)c1ccc2ccccc2n1,55.7 µM (active),24.9 µM (active),55.7 µM (active),49.6 µM (active),inactive,–,–,–,–,–,–
Oc1cccc(-c2c3nc(c(-c4cccc(O)c4)c4ccc([nH]4)c(-c4cccc(O)c4)c4nc(c(-c5cccc(O)c5)c5ccc2[nH]5)CC4)C=C3)c1,inactive,23.9 µM (active),inactive,inactive,inactive,inactive,inactive,inactive,–,–,–
N=C1C=CC(=C(c2ccc(N)cc2)c2ccc(N)cc2)C=C1,inactive,3.09 µM (active),inactive,inactive,inactive,inactive,inactive,24.5 µM (active),1.95 µM (active),–,–
COc1ccc(CN2CCN(C(c3ccc(F)cc3)c3ccc(F)cc3)CC2)c(OC)c1OC,4.77 µM (active),9.52 µM (active),inactive,10.7 µM (active),inactive,inactive,inactive,–,16.9 µM (active),–,–
C=CC(=O)OCC(CO)(COC(=O)C=C)COC(=O)C=C,2.76 µM (active) and 9.77 µM (active),5.51 µM (active),9.81 µM (active),11 µM (active) and 24.5 µM (active),inactive,43.6 µM (active),inactive,12.3 µM (active) and 17.4 µM (active),3.48 µM (active),–,–
COC(=O)C1=C(C)NC(C)=C(C(=O)OCCc2ccc(N3CCN(C(c4ccccc4)c4ccccc4)CC3)cc2)C1c1cccc([N+](=O)[O-])c1 (configuration not stated),inactive,–,inactive,inactive,inactive,inactive,inactive,inactive,–,inactive,0.767
CCCCCOc1ccccc1/C(=C\SC)n1ccnc1,inactive,–,inactive,–,inactive,inactive,inactive,inactive,–,inactive,–
CCCCCCCC/C=C\CCCCCCCCOCCO,31.9 µM (active),–,63.7 µM (active),63.7 µM (active),inactive,inactive,–,inactive,3.19 µM (active),inactive,–
O=C1CCCCCN1SSN1CCCCCC1=O,49 µM (active),–,–,54.9 µM (active),inactive,inactive,inactive,–,–,inactive,-12.6
CC[C@@]1(O)C(=O)OCc2c1cc1n(c2=O)Cc2cc3c(CN(C)C)c(O)ccc3nc2-1,21.3 µM (active),–,10.7 µM (active),7.56 µM (active),inactive,23.9 µM (active),21.3 µM (active),–,–,inactive,–
Cn1cc(C(=O)[C@@H]2CCc3nc[nH]c3C2)c2ccccc21,inactive,–,inactive,inactive,inactive,inactive,inactive,inactive,–,inactive,–
CCC1OCC(COc2ccc(Oc3ccccc3)cc2)O1 (configuration not stated),inactive,–,inactive,inactive,inactive,inactive,inactive,inactive,–,inactive,–
Cc1oc(-c2ccccc2)nc1CCC(=O)c1ccc(CC2SC(=O)NC2=O)cc1 (configuration not stated),inactive,–,inactive,inactive,inactive,inactive,–,inactive,–,inactive,-22.3
CCC(Cl)C(Cl)C(Cl)CC(Cl)C(Cl)C(C)Cl (configuration not stated),inactive,–,inactive,inactive,inactive,inactive,–,inactive,–,inactive,-19.8
CN(C)[C@@H]1C(=O)C(C(N)=O)=C(O)[C@@]2(O)C(=O)C3=C(O)c4c(O)cccc4C[C@H]3C[C@@H]12,inactive,–,inactive,inactive,inactive,inactive,inactive,inactive,–,inactive,–
Cc1[nH]nc2c1N=C(c1ccccc1Cl)c1cc([N+](=O)[O-])ccc1N2,inactive,–,inactive,inactive,inactive,inactive,inactive,inactive,–,inactive,–
Clc1ccc2cc3ccccc3cc2c1,inactive,–,inactive,–,–,inactive,inactive,inactive,–,inactive,–
CCOc1ccc2nc3cc(N)ccc3c(N)c2c1,21.3 µM (active),–,23.9 µM (active),6.01 µM (active),inactive,–,inactive,8.49 µM (active),13.4 µM (active),inactive,–
NC(=O)N1C(=O)C(C(=O)c2cc(Cl)cs2)c2cc(F)c(Cl)cc21 (configuration not stated),inactive,–,inactive,–,–,inactive,inactive,–,–,inactive,-0.493
Oc1c(Cl)cc(Cl)c2cccnc12,9.52 µM (active),–,–,8.49 µM (active),inactive,inactive,–,inactive,8.49 µM (active),inactive,–

# From PubChem BioAssay (Tox21)
